Compound activity: PubChem, National Center for Advancing Translational Sciences (NCATS)
Shiga inhibitor: inhibitors of Shiga toxin in Vero cells; actives 9.2% (n = 290,000); inhibition, % at 38.7 µM; Vero cells, Shiga toxin protein synthesis inhibition reporter; in the data active means inhibition mostly above about 28%, no sharp cut-off; inactive means mostly below about 43%; further: 0% is about no effect
Pf growth 48h: inhibits P. falciparum growth in the first generation, 48 h; P. falciparum luciferase growth in erythrocytes, 48 h; Potency, µM (series often up to 28.7 µM), inactives show top-dose activity change, negative = inhibition, most hits filed as inhibitors; actives 5.9% (n = 310,000); AID 504832; further: potency means the concentration at half of the fitted maximal effect; on the % scale 0 is the no-effect control and ±100 the full control effect
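Cell-based growth assay: transgenic P. falciparum expressing firefly luciferase, cultured in red cells within RPMI 1640 containing 0.5% w/v Albumax, 24 mM bicarbonate and gentamycin. A drop in luciferase activity indicates inhibition.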
Pf growth 96h: P. falciparum growth inhibition at 96 hours; P. falciparum luciferase reporter growth, 96 h; Potency, µM (titrated, usually from 28.7 µM), inactives show top-dose activity change, negative = inhibition, hits mostly inhibitors; actives 6.9% (n = 320,000); AID 504834; further: potency means the concentration at half of the fitted maximal effect; on the % scale 0 is the no-effect control and ±100 the full control effect
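Erythrocytes infected with luciferase-expressing P. falciparum were dispensed at 2% hematocrit and 0.05% parasitemia (final), then incubated with compounds 96 hours at 37 C in 5% CO2. Luminescence after detection reagent addition reported growth.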
HCV inhibitor: HCV inhibition. Huh7.5.1 HCVcc-Cre infection, luciferase reporter, 44 h. Potency, µM (titrated, usually from 41.8 µM), for the others: at the highest dose activity change, negative = inhibition, actives largely listed as inhibitors. actives 3.4% (n = 340,000). AID 651820; further: potency means the concentration at half of the fitted maximal effect; on the % scale 0 is the no-effect control and ±100 the full control effect
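After 44 h co-culture of compound, cells and HCVcc-Cre (~0.5 moi), substrate is added for 15 min at room temperature and luciferase measured over 15 sec. Cells were seeded at 1,000/well and pre-cultured 4 h.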
CHX counter: counter-screen for Shiga toxin inhibitors: cycloheximide protein synthesis inhibition; cell reporter, cycloheximide protein synthesis inhibition counterscreen; max response, %; actives 12% (n = 300,000); in the data active means max response mostly above about 13%, no sharp cut-off; inactive means mostly below about 14%; further: read at 38.3 µM for the half of the compounds with a filed dose; 0% is about no effect
AMA1 RON2 block: inhibitors of Plasmodium falciparum AMA1-RON2 interaction. Potency, µM (top dose mostly 58.2 µM), for the others: at the highest dose activity change, negative = inhibition, hits mostly inhibitors. AlphaScreen AMA1-biotinylated RON2 peptide binding. actives 0.2% (n = 360,000);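 further: potency means the concentration at half of the fitted maximal effect; 0% = vehicle wells and -100% = peptide control; nearly all actives have a fitted effect of over 45% in size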
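AMA1 (3D7) with his tag at 25 nM final met compounds first, then biotinylated RON2 peptide at 25 nM; detection used donor plus acceptor beads, 10 µg/mL apiece, read by AlphaScreen after 30 min at room temperature.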
Starred values were filed as active, the others as inactive; i = inactive; ? = inconclusive; . = no result shown; ! = not active in a repeat; [ ] = remark or other dose. Rows were chosen to be rich in hits. Some 21% of all compounds tested hit in one or more screens of this group. Unless noted, the call rests on the fitted dose curve; in most records, active means well fitted curve in the direction sought with a large enough effect; inconclusive means small, poorly fitted or top-dose-only effect, or another doubt; inactive means no such curve, though single readings can be large; an effect the other way counts as inactive or inconclusive.

SMILES | Shiga inhibitor | Pf growth 48h | Pf growth 96h | HCV inhibitor | CHX counter | AMA1 RON2 block
CC(C)C(OC(=O)c1cccc(S(=O)(=O)NCC(F)(F)F)c1)C(=O)NC(N)=O (stereo unspecified) | -5 | 23% | 62% | ? | -1 | -3%
O=C(c1[nH]c(C(F)(F)F)nc1-c1ccccc1)N1CCc2ccccc2C1 | . | . | . | . | . | -14%
CC(Cc1n[nH]c(=S)n1N)c1ccccc1 (stereo unspecified) | -8 | -8% | 1% | 7% | -1 | 94%
N#C/C(=C\c1cc(Cl)c(OCc2ccc(Cl)cc2)c(Cl)c1)C(N)=O | 53* | 12% | 92% | . | 30* | .
Cc1ccc(-n2ncc3c(N4CCC5(CC4)OCCO5)ncnc32)c(C)c1 | 3 | . | 5.2µM* | ? | -3 | 9%
COc1ccc(OC)c(S(=O)(=O)N2CCC(C(=O)N(C)Cc3ccccc3)CC2)c1 | -14 | ? | -28% | 17% | 7 | 15%
COc1cccc(OC)c1C(=O)NC1C(=O)N2C1SC(C)(C)C2C(=O)O (stereo unspecified) | . | 3% | -3% | . | . | .
CCOC(=O)C1=C(C)N(c2ccccc2)C(=O)C1 | 10 | -6% | 10µM* | 12% | -2 | -8%
Fc1cccc(-c2n[nH]c(=S)n2-c2ccccc2)c1 | . | 11% | 19% | 1% | 0 | 80%
O=C(COC(=O)c1ccccc1Nc1ccc(SC(F)F)cc1)NCc1ccco1 | 63* | ? | ? | -18% | 33* | -2%
O=C(c1cn(-c2ccccc2)nc1-c1cccs1)N1CCN(c2ccccc2)CC1 | 46 | 2% | -19%[5.75 µM] | 7.1µM* | 13 | -20%
c1ccc(-c2nnc(CSc3nnc(-c4cccs4)o3)o2)cc1 | -1 | 5% | 17% | 17% | 2 | -4%
CNC(C)C#Cc1ccc2oc3cc(C)c(C)cc3c(=O)c2c1 (stereo unspecified) | . | . | . | -23%[8.37 µM] | . | 28%
COc1cc([C@@H]2CC=C(C(=O)O)[C@H](c3ccc(C)cc3)N2S(=O)(=O)c2ccc(C)cc2)cc(OC)c1OC | . | . | . | 15% | . | -9%
O=[N+]([O-])c1cccc2ccc(/C=C/c3ccc(C(F)(F)F)cc3)nc12 | 31 | ? | -24% | 2% | 21* | -26%
Oc1cc(NCc2ccc(Cl)cc2)cc2cccnc12 | . | 3.3µM* | ? | . | . | .
C/C(=N\Nc1ccc(Cl)c(C(=O)O)c1)c1cccc([N+](=O)[O-])c1 | 159* | 48% | 90% | 4% | 80* | 0%
CC(=O)c1ccc(OCc2cc(C(=O)NCC3CCCCO3)no2)cc1 (stereo unspecified) | 46* | -25% | 58% | -10% | 25* | -11%
CN(C(=O)c1ccccc1Cl)C1CCCCC1 | -2 | -6% | . | 13% | 13* | -3%
CCC1NC(=O)c2cccnc2-n2c1nc1cc(F)ccc1c2=O (stereo unspecified) | . | . | . | . | . | -8%
Cc1ccc(NC(=O)CN(C)C(=O)c2cccc(S(=O)(=O)NCc3ccco3)c2)cc1 | . | -6% | 9.3µM* | -6% | . | -3%
CC(NC(=O)COc1ccc(Br)cc1)C1CCCO1 (stereo unspecified) | 21 | -9% | 3% | 19% | 1 | 12%
Cc1cc(C)nc(OC(=O)c2ccc(Cl)cc2Cl)n1 | -17 | 9% | 48% | . | 17* | .
O=C(N/N=C/c1cccnc1)c1cccs1 | 75* | 9% | -15% | 8% | 38* | 21%
CC(C)Sc1snnc1-c1ccccc1 | 13 | -14% | -13% | -1% | 9 | 48%
SMILES | Shiga inhibitor | Pf growth 48h | Pf growth 96h | HCV inhibitor | CHX counter | AMA1 RON2 block
Cc1ccc(C)c(-n2c3nc(=O)n(C)c(=O)c-3cc3ccccc32)c1 | -9 | 0% | -22% | -24% | -2 | 0%
O=C(Oc1ccccc1)c1cc(O)c(O)c(O)c1 | . | . | . | . | . | 40µM*
O=C1OCC/C1=C\NCCCN/C=C1\CCOC1=O | . | . | . | . | . | -7%
COC(=O)c1c(NC(=O)Cc2cccs2)sc(C)c1C | 35 | -4% | . | 11µM* | 9 | 9%
CCOc1cc(OCC)cc(C(=O)NCc2ccco2)c1 | -6 | 13% | ? | -12% | 1 | -10%
Cc1cc(C)nc(-n2nc(C)c(Sc3ccc(F)cc3)c2N)n1 | 100* | ? | 5% | -25% | 39* | 13%
O=C(NCc1ccccc1)c1cc(C2CCCCN2C(=O)c2ccc3c(c2)CCO3)on1 (stereo unspecified) | . | . | . | . | . | -6%
O=C(Nc1nccs1)C1CC2CCC1C2 (stereo unspecified) | 33 | -41% | -17% | -2% | 5 | -8%
Cc1cc(C)cc(NC(=O)C2(c3ccccc3)CC2(Cl)Cl)c1 (stereo unspecified) | -5 | 4.7µM* | 2.3µM* | -13% | -5 | 3%
C[C@H]1[C@H](c2ccccc2)C[C@@H](C(=O)O)C1(C)C | . | 8% | 84% | 3% | . | 17%
Cc1cccnc1CCNC(=O)c1ccc(OC2CCN(Cc3ccccn3)CC2)cc1 | 60 | 14% | -4% | -16% | 18* | 70%
CCOC(=O)C1(CCCc2ccccc2)CCN(C(=O)CCn2cnnn2)CC1 | 33 | -8% | 38% | 3% | 6 | -5%
O=C(NCc1ccncc1)c1ccc2nc(Cc3ccccc3F)oc2c1 | 15 | 15% | ? | . | 16* | -11%
Cc1ccccc1C(=O)NCCSc1ccccc1 | 93 | . | 251% | -4% | 32* | 7%
O=C(N/N=C/c1ccccc1)c1n[nH]c2c1CCCC2 | 76* | 255% | 22% | ? | 27* | 5%
Cc1ccc(CN2C(=O)/C(=C\c3ccc(C(=O)NCc4cccnc4)cc3)Oc3ccccc32)cc1 | -14 | ? | 1.7µM* | 0% | 2 | .
Cc1c(NC(=O)C(C)OC(=O)COc2ccc(C#N)cc2)c(=O)n(-c2ccccc2)n1C (stereo unspecified) | . | 11% | 20% | -4% | . | -1%
CC(=O)Nc1cc(NC(C)=O)cc(C(=O)OCC(=O)c2ccc3c(c2)NC(=O)CO3)c1 | . | -24% | 34% | ? | . | -23%
NC(N)=Nc1nc(CSCC/C(N)=N/S(N)(=O)=O)cs1 | -13 | -1% | 4.3µM*! | -15%[8.37 µM] | -3 | 70%
CC(C)N(CCCNC(=O)Cn1c(=O)c2cccn2c2ccccc21)Cc1ccccc1 | -7 | -14% | ? | -3% | -8 | 1%
CCCOc1cccc(C2C(C(=O)c3cc4ccccc4o3)=C(O)C(=O)N2c2cc(C)on2)c1 (stereo unspecified) | 10 | ? | 3.7µM* | 1% | -2 | 29%
CC(=O)NCCC(=O)N1CCCC(CNC(=O)c2ccc(-c3ccccc3)cc2)C1 (stereo unspecified) | 27 | 27% | 0% | -2% | 15* | 5%
CCC(C)(C)NC(=O)c1cc(S(=O)(=O)N2CCCCC2)ccc1N1CCOCC1 | 20 | ? | 0% | 9% | 1 | 4%
